Assay results published in PubChem BioAssay (NCATS).
Calls of active or inactive are those of the source. Calls come from the whole dose curve; as a rule, active = well fitted curve in the direction sought with a large enough effect; inactive = no such curve, though single readings can be large or run the other way.

Experiment: qHTS for small molecule inhibitors of Yes1 kinase: Counter Assay (AID 686950);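 note: no kinase present so only ADP-Glo detection of a fixed ADP amount is tested; luminescence from ADP-Glo reporting ADP in a fixed ATP and ADP mixture; 0% = DMSO wells with ATP plus ADP and -100% = ATP-only wells without ADP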
Conditions: series mostly up to 76.9 µM; activity change, negative = inhibition: at the top concentration
Method in brief: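 Measuring interference with ADP-Glo, the assay ran 60 min at room temperature on an ATP/ADP mix lacking enzyme. Values were normalized to ATP-plus-ADP (maximum) and ATP-only (minimum) DMSO controls.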

Question: For `COc1ccc(C2=N[C@H](c3ccc(Cl)cc3)[C@H](c3ccc(Cl)cc3)N2C(=O)N2CCNC(=O)C2)c(OC(C)C)c1`, which “activity change, negative = inhibition” value is on record?
Answer: Its value is 4.49% (inactive).

Question: With `CCCS(=O)(=O)Nc1ccc(F)c(C(=O)c2c[nH]c3ncc(-c4ccc(Cl)cc4)cc23)c1F` as the compound, how does the “activity change, negative = inhibition” value read?
Answer: Its value is -2.71% (inactive).

Question: For `CS(=O)(=O)c1cccc(CNc2nc(Nc3ccc4c(c3)CCC(=O)N4)ncc2C(F)(F)F)c1`, which “activity change, negative = inhibition” value is on record?
Answer: Its value is 3.22% (inactive).

Question: For `COc1ccccc1[C@H](c1cccc2ccccc12)[C@@](C)(C#N)C(=O)N1CCC(c2cccc(C(F)(F)F)c2)CC1`, which “activity change, negative = inhibition” value is on record?
Answer: The value was 5.28% (inactive).

Question: Which “activity change, negative = inhibition” value does the source give for `COCCNCCCn1c(C(=O)CF)c(-c2ccc(C)cc2)c2c(N)ncnc21` here?
Answer: The value was -0.0558% (inactive).

Question: Which “activity change, negative = inhibition” value does the source give for `O=C(C=Cc1ccc(/C=C/C(=O)Nc2ccc(C3=NCCN3)cc2)cc1)Nc1ccc(C2=NCCN2)cc1` here?
Answer: The value was 0.448% (inactive).

Question: Which “activity change, negative = inhibition” value does the source give for `CC[C@@H](C)[C@H](NC(=O)[C@H](CC1CCCCC1)NC(=O)c1ccno1)C(=O)N1CCC2(CCc3ccccc32)CC1` here?
Answer: Its value is 2.54% (inactive).

Question: With `COc1ccc(CC2=NN3C([C@@H](CCc4ccccc4)[C@@H](C)O)=NC(C)C3C(=O)N2)cc1OC` (some centres not stated) as the compound, how does the “activity change, negative = inhibition” value read?
Answer: Its value is 1.9% (inactive).

Question: Which “activity change, negative = inhibition” value does the source give for `O=C(Nc1cccnc1)N1CCC(Cc2cccc(Oc3ccc(C(F)(F)F)cn3)c2)CC1` here?
Answer: The value was 3.25% (inactive).

Question: For `CC(C)(N)C(=O)N[C@H](COCc1ccccc1)C(=O)N1CCC2(CC1)CN(S(C)(=O)=O)c1ccccc12`, which “activity change, negative = inhibition” value is on record?
Answer: The value was 2.04% (inactive).

Question: Which “activity change, negative = inhibition” value does the source give for `CCOC(=O)N[C@@H]1CC[C@@H]2[C@@H](C1)C[C@H]1C(=O)O[C@H](C)[C@H]1[C@@H]2C=Cc1ccc(-c2cccc(F)c2)cn1` here?
Answer: Its value is 2.36% (inactive).

Question: For `CCOc1cc(N2CCC(O)CC2)ccc1Nc1ncc2c(n1)N(C)c1ccccc1C(=O)N2C`, which “activity change, negative = inhibition” value is on record?
Answer: The value was 4.96% (inactive).

Question: With `NC(=O)c1ccc(-c2nc(-c3ccc4c(c3)OCCO4)c(-c3ccccn3)[nH]2)cc1` as the compound, how does the “activity change, negative = inhibition” value read?
Answer: Its value is 4.54% (inactive).

Question: Which “activity change, negative = inhibition” value does the source give for `O=C(C1CC1)N1CC[C@@H](Cn2c(-c3ccc(-c4ccc5occc5c4)cc3)nc3cnccc32)C1` here?
Answer: The value was 1.94% (inactive).

Question: Which “activity change, negative = inhibition” value does the source give for `Cc1n[nH]c(C)c1Cc1sc2c(c1C(=O)N1C[C@H](O)CO1)c(=O)n(C)c(=O)n2CC(C)C` here?
Answer: Its value is -0.191% (inactive).

Question: Which “activity change, negative = inhibition” value does the source give for `Cc1ccc2c(c1)C(=O)[C@@]1(O)CCN(c3ccccc3)C1=N2` here?
Answer: The value was -9.74% (inactive).

Question: For `Cc1cc(SCc2sc(-c3ccc(C(F)(F)F)cc3)nc2C)ccc1OCC(=O)O`, which “activity change, negative = inhibition” value is on record?
Answer: The value was 2.46% (inactive).

Question: For `CCN(CC)CCCC(C)Nc1nc(C)cc(Nc2ccc3nc(C)cc(N)c3c2)n1` (configuration not stated), which “activity change, negative = inhibition” value is on record?
Answer: Its value is -12.1% (inactive).

Question: For `COCC(=O)NCC=Cc1ccc2ncnc(Nc3ccc(Oc4ccc(C)nc4)c(C)c3)c2c1`, which “activity change, negative = inhibition” value is on record?
Answer: The value was 4.49% (inactive).

Question: For `OCCn1cc(-c2cnc3nnn(Cc4ccc5ncccc5c4)c3n2)cn1`, which “activity change, negative = inhibition” value is on record?
Answer: Its value is 1.99% (inactive).

Question: With `Cn1cnc2c(F)c(Nc3ccc(Br)cc3Cl)c(C(=O)NOCCO)cc21` as the compound, how does the “activity change, negative = inhibition” value read?
Answer: Its value is 3.25% (inactive).

Question: For `COc1ccc(-c2oc3cc(OC)ccc3c2C(=O)c2ccc(C#N)cc2)cc1`, which “activity change, negative = inhibition” value is on record?
Answer: Its value is 1.13% (inactive).

Question: For `CCOc1cc(C=C2C(=O)N(c3ccccc3)N=C2C)cc(Cl)c1OCC(=O)OC`, which “activity change, negative = inhibition” value is on record?
Answer: Its value is 4.6% (inactive).

Question: For `O=C(O)CCc1ccc(NCc2cccc(Oc3ccccc3)c2)cc1`, which “activity change, negative = inhibition” value is on record?
Answer: Its value is -0.669% (inactive).

Question: For `COc1nc(-c2ccc3c(c2)OCO3)n(-c2ccc(NC(=O)CSc3ccccc3)cc2)n1`, which “activity change, negative = inhibition” value is on record?
Answer: The value was -1.6% (inactive).

Question: With `Cc1cc(C=c2sc3nc4ccccc4n3c2=O)c(C)n1-c1ccccc1` as the compound, how does the “activity change, negative = inhibition” value read?
Answer: Its value is 0.0219% (inactive).

Question: For `Cc1cc(-c2ccc(CC(=O)Nc3ccc(-c4cccnc4)cc3)cc2)ccn1`, which “activity change, negative = inhibition” value is on record?
Answer: The value was -0.0327% (inactive).

Question: With `COc1cccc2cc(-c3nc(C4CCC(C(=O)O)CC4)n4ncnc(N)c34)[nH]c12` (configuration not stated) as the compound, how does the “activity change, negative = inhibition” value read?
Answer: Its value is 7.56% (inactive).

Question: Which “activity change, negative = inhibition” value does the source give for `CCCS(=O)(=O)Nc1ccc(F)c(C(=O)c2c[nH]c3ncc(Cl)cc23)c1F` here?
Answer: Its value is -1.34% (inactive).

Question: With `CCCn1c(=O)c2[nH]c(C34CC5CC3C[C@@H](C5)C4)nc2n(CCC)c1=O` as the compound, how does the “activity change, negative = inhibition” value read?
Answer: The value was -5.56% (inactive).

Question: With `CNCc1ccc(-c2[nH]c3cc(F)cc4c3c2CCNC4=O)cc1` as the compound, how does the “activity change, negative = inhibition” value read?
Answer: The value was 3.65% (inactive).

Question: For `CCn1c(-c2nonc2N)nc2cnc(Oc3cccc(NC(=O)c4ccc(OCCN5CCOCC5)cc4)c3)cc21`, which outcome is on record?
Answer: The outcome was “inactive”.

Question: For `Cc1c(CN2CCN(C(=O)C(C)C)CC2)sc2c(N3CCOCC3)nc(-c3cnc(N)nc3)nc12`, which “activity change, negative = inhibition” value is on record?
Answer: The value was 5.73% (inactive).

Question: For `CCOC(=O)C1=C[C@@]2(CC)CCCN3CCc4c(n1c1ccccc41)[C@H]32`, which “activity change, negative = inhibition” value is on record?
Answer: Its value is 0.714% [at 47.8 µM] (inactive).

Question: Which “activity change, negative = inhibition” value does the source give for `Nc1cccc(S(=O)(=O)N2CCCN(S(=O)(=O)c3ccc4c(c3)OCCO4)CC2)c1` here?
Answer: The value was -0.315% (inactive).

Question: For `CNC(=O)c1ccc(N2C(=S)N(c3ccc(C#N)c(C(F)(F)F)c3)C(=O)C2(C)C)cc1F`, which “activity change, negative = inhibition” value is on record?
Answer: Its value is -3.09% (inactive).

Question: Which “activity change, negative = inhibition” value does the source give for `c1ccc(-c2nn3c(c2-c2ccnc4cc(OCCN5CCOCC5)ccc24)CCC3)nc1` here?
Answer: The value was 3.47% (inactive).
